We go through 13 molecules from PubChem BioAssay.

Molecules are shown by their SMILES. The source made the active and inactive calls.

Test [1] can be described thus: small molecules captured by biotinylated probe aFSTL3 – biochemical, small-molecule microarray, fluorescence 635/667, stem cell growth factor project, primary screen (AID 1064).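 Further: measures binding of the biotinylated anti-FSTL3 antibody to printed compounds.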 The settings on record: higher = more signal.
The nature of test [2]: binders from COS7 lysate, DM2A8 probe, primary screen, torsin A project, cell lysate, small-molecule microarray, fluorescence 635/667 (AID 1065). The settings on record: higher = more signal, COS7 lysate expressing mutant human TOR1A.
A short description of test [3]: small molecules captured by biotinylated probe aFGF2 – biochemical, small-molecule microarray, fluorescence 635/667, stem cell growth factor project, primary screen (AID 1067).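 Further: measures binding of biotinylated aFGF2 protein to printed compounds on slides; z-score merges feature fluorescence and signal-to-noise across triplicate slides.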 To be noted: higher = more signal.
Test [4] is described as follows: small molecules captured by biotinylated probe aFGF10 – biochemical, small-molecule microarray, fluorescence 635/667, stem cell growth factor project, primary screen (AID 1071).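 Further: score merges 667 nm spot intensity and signal to noise from triplicate slides.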 The settings on record: higher = more signal.
Test [5] deals with Neurogenic locus notch homolog protein 2 (Homo sapiens) (UniProt Q04721). The test can be described thus: small molecules binding Notch2 protein – biochemical, small-molecule microarray, 635 nm fluorescence, stem cell growth factors, primary screen (AID 1073). To be noted: higher = more signal.
Neurogenic locus notch homolog protein 2 (Homo sapiens), sequence (Q04721 whole entry, looked up, canonical isoform): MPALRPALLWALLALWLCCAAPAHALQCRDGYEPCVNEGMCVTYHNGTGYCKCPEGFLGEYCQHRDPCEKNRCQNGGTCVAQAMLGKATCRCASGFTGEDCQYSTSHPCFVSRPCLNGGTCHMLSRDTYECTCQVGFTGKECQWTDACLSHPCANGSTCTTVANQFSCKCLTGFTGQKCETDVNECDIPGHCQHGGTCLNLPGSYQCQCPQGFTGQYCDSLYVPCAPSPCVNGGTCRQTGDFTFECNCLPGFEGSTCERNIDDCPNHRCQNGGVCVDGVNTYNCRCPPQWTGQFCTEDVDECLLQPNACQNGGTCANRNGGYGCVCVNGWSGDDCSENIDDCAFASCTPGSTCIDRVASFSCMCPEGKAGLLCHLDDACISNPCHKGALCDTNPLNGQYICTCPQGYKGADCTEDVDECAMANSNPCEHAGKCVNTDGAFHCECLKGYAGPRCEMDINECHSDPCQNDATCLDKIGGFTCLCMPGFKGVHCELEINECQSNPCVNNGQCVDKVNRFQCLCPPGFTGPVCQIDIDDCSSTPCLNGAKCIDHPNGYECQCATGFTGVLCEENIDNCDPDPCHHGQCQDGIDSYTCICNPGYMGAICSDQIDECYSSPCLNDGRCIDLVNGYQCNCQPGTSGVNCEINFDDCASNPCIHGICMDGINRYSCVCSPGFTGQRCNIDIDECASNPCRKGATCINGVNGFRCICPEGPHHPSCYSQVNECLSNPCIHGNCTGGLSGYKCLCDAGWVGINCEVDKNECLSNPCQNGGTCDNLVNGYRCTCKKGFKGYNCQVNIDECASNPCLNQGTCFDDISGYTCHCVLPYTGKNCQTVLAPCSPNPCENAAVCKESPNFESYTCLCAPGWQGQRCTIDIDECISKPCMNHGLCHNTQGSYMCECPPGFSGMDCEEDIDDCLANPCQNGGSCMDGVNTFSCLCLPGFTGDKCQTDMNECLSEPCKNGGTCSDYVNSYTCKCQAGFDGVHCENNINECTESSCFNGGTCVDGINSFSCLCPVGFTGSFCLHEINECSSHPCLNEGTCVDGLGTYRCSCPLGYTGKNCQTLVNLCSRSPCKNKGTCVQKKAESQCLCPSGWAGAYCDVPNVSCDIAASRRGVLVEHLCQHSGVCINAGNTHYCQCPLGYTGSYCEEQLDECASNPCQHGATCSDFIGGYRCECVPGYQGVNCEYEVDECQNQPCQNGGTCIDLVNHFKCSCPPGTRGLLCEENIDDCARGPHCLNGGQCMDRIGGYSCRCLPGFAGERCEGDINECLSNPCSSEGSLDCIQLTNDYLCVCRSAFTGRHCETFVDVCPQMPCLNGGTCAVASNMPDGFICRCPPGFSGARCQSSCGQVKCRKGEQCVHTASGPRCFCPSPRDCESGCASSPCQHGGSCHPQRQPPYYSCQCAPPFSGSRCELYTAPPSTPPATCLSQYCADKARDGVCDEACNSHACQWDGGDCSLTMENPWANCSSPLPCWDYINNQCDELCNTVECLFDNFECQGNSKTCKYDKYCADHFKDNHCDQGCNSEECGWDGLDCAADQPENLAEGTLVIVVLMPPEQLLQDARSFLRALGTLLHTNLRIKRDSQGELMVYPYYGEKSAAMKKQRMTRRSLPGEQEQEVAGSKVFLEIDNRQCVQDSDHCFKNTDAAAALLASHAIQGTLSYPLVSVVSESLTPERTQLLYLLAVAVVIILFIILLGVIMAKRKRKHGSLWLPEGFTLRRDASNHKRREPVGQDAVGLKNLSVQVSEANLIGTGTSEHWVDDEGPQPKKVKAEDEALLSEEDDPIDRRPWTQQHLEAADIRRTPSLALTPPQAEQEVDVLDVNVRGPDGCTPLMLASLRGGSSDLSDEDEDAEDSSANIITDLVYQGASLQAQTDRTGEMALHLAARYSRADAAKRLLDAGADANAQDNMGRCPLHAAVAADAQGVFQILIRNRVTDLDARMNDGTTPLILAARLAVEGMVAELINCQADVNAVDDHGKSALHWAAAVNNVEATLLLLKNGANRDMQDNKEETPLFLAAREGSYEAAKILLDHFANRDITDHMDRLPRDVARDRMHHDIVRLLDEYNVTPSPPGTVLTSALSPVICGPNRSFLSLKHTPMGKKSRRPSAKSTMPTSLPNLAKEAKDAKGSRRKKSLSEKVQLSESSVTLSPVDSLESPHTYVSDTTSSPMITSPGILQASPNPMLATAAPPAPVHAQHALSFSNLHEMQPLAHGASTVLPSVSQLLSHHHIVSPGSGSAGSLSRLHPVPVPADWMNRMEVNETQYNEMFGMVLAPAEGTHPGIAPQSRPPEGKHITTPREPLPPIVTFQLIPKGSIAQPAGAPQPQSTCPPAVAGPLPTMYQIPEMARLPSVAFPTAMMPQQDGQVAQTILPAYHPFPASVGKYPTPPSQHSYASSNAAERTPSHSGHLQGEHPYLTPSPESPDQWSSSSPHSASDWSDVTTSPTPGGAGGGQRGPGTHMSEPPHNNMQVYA
Test [6] addresses Pro-neuregulin-1, membrane-bound isoform (Homo sapiens) (UniProt Q02297). Description: small molecules binding neuregulin-1 protein – biochemical, small-molecule microarray, fluorescence 635/667, psychiatric disease protein project, primary screen (AID 1075).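 Further: score combines 667 nm spot fluorescence with signal to noise.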 To be noted: NRG1 binding, 635 nm fluorescence, higher = more signal.
The subject of test [7] is Neuregulin-1 EGF-like domain. Description: small molecules binding NRG1 EGF domain – biochemical, small-molecule microarray, 635 nm fluorescence, primary screen (AID 1081).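 Further: binding of the protein to compounds printed on small-molecule microarray slides.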 The settings on record: higher = more signal.
Test [8] can be described thus: FRG1 expression reporter modulators in myotubes – cell-based, C2C12 myotubes, firefly/Renilla luciferase, luminescence, FRG1 inhibition for FSHD, primary screen (AID 1084). The settings on record: FRG1 promoter luciferase, higher = more signal, called active from +8 up or from −8 down.
Test [9] is described as follows: small molecules captured by biotinylated probe aFST – biochemical, small-molecule microarray, fluorescence 635/667, stem cell growth factor project, primary screen (AID 1086).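 Further: score merges 667 nm fluorescence with signal-to-noise of each printed compound spot.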 To be noted: higher = more signal.
Test [10] in a line: binders of probe aHhip on microarray, primary screen, stem cell growth factor project, biochemical, small-molecule microarray, fluorescence 635/667 (AID 1087).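 Further: score merges spot fluorescence at 667nm with spot signal to noise ratio.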 To be noted: higher = more signal.

Pro-neuregulin-1, membrane-bound isoform (Homo sapiens), sequence (Q02297 whole entry, looked up, the tested form may be a part, canonical isoform): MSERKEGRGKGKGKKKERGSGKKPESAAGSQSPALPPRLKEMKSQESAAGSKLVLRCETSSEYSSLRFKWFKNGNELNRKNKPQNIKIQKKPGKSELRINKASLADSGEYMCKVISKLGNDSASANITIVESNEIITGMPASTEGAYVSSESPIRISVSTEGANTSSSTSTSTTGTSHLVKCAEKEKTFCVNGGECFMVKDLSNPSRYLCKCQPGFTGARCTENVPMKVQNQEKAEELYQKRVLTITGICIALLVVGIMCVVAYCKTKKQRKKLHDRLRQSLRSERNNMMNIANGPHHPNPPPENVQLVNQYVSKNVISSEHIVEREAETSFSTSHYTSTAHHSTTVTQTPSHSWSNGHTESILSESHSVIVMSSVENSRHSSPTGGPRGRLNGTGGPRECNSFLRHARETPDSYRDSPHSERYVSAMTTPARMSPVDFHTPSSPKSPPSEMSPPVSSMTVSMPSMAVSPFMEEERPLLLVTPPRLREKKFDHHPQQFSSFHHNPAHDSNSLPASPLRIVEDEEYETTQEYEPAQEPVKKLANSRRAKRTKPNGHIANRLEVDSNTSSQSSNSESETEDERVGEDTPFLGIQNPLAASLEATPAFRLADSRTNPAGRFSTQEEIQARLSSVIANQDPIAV

With `CC(C)CON=C1C[C@@H](O)[C@@H](O)[C@@H]2[C@@H]3C(=O)N(c4ccc(F)cc4F)C(=O)[C@@H]3CC[C@@H]12`, the composite z-score was -0.527 in test [1]; 0.118 in test [2]; -0.0502 in [3]; 0.345 in [4]; 0.429 in test [5]; 0.984 in test [6]. In addition, the composite z-score in test [7] is 0.557; in [9] it was 0.283; in [10], -0.0994. In addition, the z-score in [8] is 0.581 (inactive).
Consider `C#CCCCON=C1C[C@@H](O)[C@@H](O)[C@@H]2[C@@H]3C(=O)N(C[C@@H]4CCCO4)C(=O)[C@@H]3CC[C@@H]12`, for which the composite z-score in test [1] is -0.499; in test [2], 0.153; in test [3] it was -0.0909; in test [4], 0.691; in test [5], 0.922; in test [6], 0.404. For the same molecule, the composite z-score in [7] is 0.275; in [9] it was -0.0371; in test [10] it was 0.0373. The z-score in [8] is 0.737 (inactive).
Consider `CC(CCN1CCc2nc(-c3ccccc3)c(-c3ccccc3)cc2C1)=NO[C@H](C)c1cn([C@H](CO)Cc2ccccc2)nn1`, for which the composite z-score in [1] was -0.11; in [2], 0.575; in test [3], -0.0569; in test [4] it was -0.332; in [5], -0.54; in test [6], 0.164. Also, the composite z-score was 0.299 in test [7], -0.125 in test [9] and -0.13 in test [10]. For the same molecule, the z-score in test [8] was -0.327 (inactive).
`COC(=O)[C@H](C)NC(=O)CCC1CC(OC(=O)NCc2ccc3c(c2)OCO3)CC2(CCCC(COC(=O)NCCc3ccc(Cl)cc3)O2)O1` (stereo not given in full): the composite z-score was -0.592 in test [1]; -0.406 in test [2]; -0.0812 in test [3]; 0.218 in [4]; 0.576 in test [5]; 0.212 in [6]. The composite z-score was 0.562 in [7], 0.17 in [9] and -0.126 in [10]. The z-score in [8] is 0.628 (inactive).
For the molecule `COc1ccc(COC(=O)NN=C2C[C@@H](O)[C@@H](O)[C@@H]3[C@@H]4C(=O)N([C@@H](C)c5ccccc5)C(=O)[C@@H]4CC[C@H]23)cc1`, the composite z-score in test [1] was 1.87; in test [2], 0.287; in test [3], -0.0614; in test [4] it was -0.129; in test [5], -0.249; in test [6], -0.413. In addition, the composite z-score is -0.592 in test [7], 0.951 in test [9] and -0.226 in test [10]. Also, the z-score in [8] was -0.797 (inactive).
As to `CO[C@H]1C[C@@H]2C[C@H](O)CC(CC(=O)O[C@@H](C=CCC(C)C)C[C@@H]3CC[C@H](C)[C@@H](C1)O3)O2`, the composite z-score is -0.479 in test [1]; 0.613 in test [2]; -0.0442 in test [3]; 0.365 in test [4]; 1.03 in test [5]; -0.33 in [6]. In addition, the composite z-score in test [7] is 0.661; in [9], 0.36; in test [10], -0.226. For the same molecule, the z-score in test [8] was 0.0521 (inactive).
Consider `COC(=O)[C@H](C)NC(=O)CCC1CC(OC(=O)NCc2cccc3ccccc23)CC2(CCCC(COC(=O)NCCOc3ccccc3)O2)O1` (stereo not given in full), for which the composite z-score is -0.359 in test [1]; 0.222 in test [2]; -0.0707 in test [3]; 0.15 in test [4]; 0.708 in [5]; 1.27 in test [6]. For the same molecule, the composite z-score was 1.01 in [7], 0.173 in test [9] and -0.169 in [10]. Moreover, the z-score in test [8] was 0.191 (inactive).
Regarding `O=C1CCCC=C1C(O)c1ccc([N+](=O)[O-])cc1` (stereo not given), the composite z-score in test [1] was -0.396; in test [2], 0.267; in test [3], -0.187; in [4] it was 0.535; in test [5], 0.254; in [6], -0.832. Further, the composite z-score in [7] was -0.0876; in test [9] it was -0.315; in test [10], -0.355. Also, the z-score in [8] is 0.925 (inactive).
`CON=C(C)CCC(=O)OC[C@H]1O[C@H](C#Cc2ccccc2)C=C[C@@H]1Oc1ccc(C)cc1`: the composite z-score in [1] is -0.453; in test [2], -0.172; in [3], -0.0563; in test [4], 0.33; in test [5], -0.598; in [6], 0.108. Further, the figures for the composite z-score in [7], in test [9] and in test [10] were 0.394, 0.423 and 0.0854, respectively. Besides, in test [8], the z-score was -0.127 (inactive).
With `CCOC(=O)[C@H](Cc1ccccc1)NC(=O)CCC1CC(OC(=O)NCc2ccc3c(c2)OCO3)CC2(CCCC(COC(=O)NCCc3ccc(Cl)cc3)O2)O1` (stereo not given in full), the composite z-score is -0.415 in test [1]; 0.388 in [2]; -0.114 in test [3]; 0.351 in test [4]; 0.832 in test [5]; 0.107 in test [6]. Further, the composite z-score is 0.918 in test [7], -0.18 in [9] and -0.0994 in test [10]. Moreover, the z-score in test [8] is -0.327 (inactive).
For `CCOC(=O)[C@H](Cc1ccccc1)NC(=O)CCC1CC(OC(=O)NCCc2ccc(F)cc2)CC2(CCCC(COC(=O)NCCOc3ccccc3)O2)O1` (stereo not given in full), the composite z-score in test [1] is -0.493; in test [2] it was 1.34; in test [3], -0.129; in test [4], 0.813; in [5], 1.17; in test [6], 0.843. Further, the composite z-score in [7] came to 1.03; in [9], 0.564; in [10], 0.162. The z-score in test [8] is -0.997 (inactive).
As for `C#CCCCON=C1C[C@@H](O)[C@@H](O)[C@@H]2[C@@H]3C(=O)N(C[C@@H]4CCCO4)C(=O)[C@@H]3CC[C@H]12`, the composite z-score in [1] was -0.444; in test [2] it was 0.368; in test [3], -0.168; in test [4] it was 0.188; in test [5], 0.53; in test [6], 0.43. In addition, the results for the composite z-score in [7], in test [9] and in [10] were 0.475, 0.0653 and -0.353, respectively. Moreover, the z-score in test [8] is 0.164 (inactive).
For `CC(=O)OC[C@H]1O[C@@H](ON=C(C)CCN2CCCCc3nc(C)c(C)cc32)[C@H](OC(C)=O)[C@@H](OC(C)=O)[C@@H]1OC(C)=O`, the composite z-score in test [1] is -0.587; in test [2], 0.515; in [3], -0.0801; in [4], 0.751; in test [5], 1; in [6], 0.853. The composite z-score in [7] amounted to 1.16; in test [9], 0.551; in [10] it was 0.0881. In addition, the z-score in test [8] is 0.694 (inactive).
